The campaign covered roughly 310,000 compounds. About 14,000 (4.5%) showed an effect of 50% or more. Effects have a minus sign here. The sample holds strong results, similar compounds and a random draw of the others, so the mix is not that of the screen.
The compounds below were run against human ether-à-go-go-related gene (hERG) potassium channel (human, UniProt Q12809) (assay: primary screen, population patch clamp on CHO cells stably expressing hERG; higher = less effect of the substance).
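Also: peak tail current of the secondary pulse compared with the same well before compound.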

human ether-à-go-go-related gene (hERG) potassium channel, sequence (Q12809 whole entry, looked up): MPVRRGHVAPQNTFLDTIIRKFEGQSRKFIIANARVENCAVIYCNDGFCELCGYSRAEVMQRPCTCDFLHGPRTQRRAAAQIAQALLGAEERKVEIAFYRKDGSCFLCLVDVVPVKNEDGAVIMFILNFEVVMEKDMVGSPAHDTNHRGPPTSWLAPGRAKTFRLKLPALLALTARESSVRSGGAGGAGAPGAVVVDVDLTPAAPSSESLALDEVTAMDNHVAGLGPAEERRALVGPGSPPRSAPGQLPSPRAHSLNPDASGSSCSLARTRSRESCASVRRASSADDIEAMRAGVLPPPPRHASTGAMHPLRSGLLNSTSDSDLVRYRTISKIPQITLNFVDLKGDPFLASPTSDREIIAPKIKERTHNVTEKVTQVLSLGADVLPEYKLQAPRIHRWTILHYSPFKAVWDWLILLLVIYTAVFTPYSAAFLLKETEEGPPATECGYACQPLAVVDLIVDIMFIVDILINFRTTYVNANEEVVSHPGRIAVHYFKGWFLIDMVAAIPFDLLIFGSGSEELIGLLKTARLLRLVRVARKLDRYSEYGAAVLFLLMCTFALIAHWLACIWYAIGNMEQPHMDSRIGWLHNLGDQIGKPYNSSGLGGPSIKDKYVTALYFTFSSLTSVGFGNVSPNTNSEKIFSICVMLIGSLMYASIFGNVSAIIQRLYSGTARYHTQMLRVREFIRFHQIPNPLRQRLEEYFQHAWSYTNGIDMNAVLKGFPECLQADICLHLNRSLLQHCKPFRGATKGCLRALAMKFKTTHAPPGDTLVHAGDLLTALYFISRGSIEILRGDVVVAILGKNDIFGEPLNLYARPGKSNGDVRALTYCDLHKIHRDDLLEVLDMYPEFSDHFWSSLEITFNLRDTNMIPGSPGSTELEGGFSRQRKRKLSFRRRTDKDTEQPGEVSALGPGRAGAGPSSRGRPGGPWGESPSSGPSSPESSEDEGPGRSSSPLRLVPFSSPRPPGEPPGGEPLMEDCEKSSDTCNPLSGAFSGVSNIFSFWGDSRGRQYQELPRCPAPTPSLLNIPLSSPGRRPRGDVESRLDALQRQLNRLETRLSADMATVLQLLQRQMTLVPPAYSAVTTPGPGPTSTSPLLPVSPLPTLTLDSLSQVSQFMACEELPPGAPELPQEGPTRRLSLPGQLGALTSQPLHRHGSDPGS

SMILES	hERG current change (%, negative = inhibition) at 10uM [%]
S=C(Nc1ccc(Br)cc1)N1CCN(C2CCCCC2)CC1	-17.3
Cc1cccc(Cn2c(=O)c3c(nc4n3CCCN4Cc3ccccc3)n(C)c2=O)c1	-38.8
COc1ccc(NC(=O)c2cc([N+](=O)[O-])ccc2N2CCCCC2)cc1	4.86
COCCNC(=O)CN(C(=O)CCC(=O)Nc1ccccn1)c1ccc(F)c(Cl)c1	4.59
Cc1c(/C=N/n2cnnc2)c2ccccc2n1C	1.25
Cc1ccc(C(=O)C2CCN(C(=O)c3ccc(C)cc3)CC2)cc1	-36.8
Cc1cc(C(=O)Nc2ccc3[nH]ccc3c2)no1	6.46
CCN(CC)CCCN(C(=O)c1ccco1)c1nc(-c2ccc(Cl)cc2)cs1.Cl	-71.2
COc1cc(OC)cc(-c2c(-c3cccs3)c3cc(-c4cnc(OC)nc4)ccc3n2C)c1	1.57
CCc1ccc2[nH]c(=O)c(C(c3nnnn3CC3CCCO3)N3CCCc4ccccc43)cc2c1 (stereo not shown)	19.8
O=C(c1ccc(Cl)c(S(=O)(=O)N2CCCCCC2)c1)N1CCCCC1	-20.7
CCCCn1c(CN2CCN(c3cccc(Cl)c3)CC2)nc2c1c(=O)[nH]c(=O)n2C	5.59
Cc1cccc(NC(=O)CSc2nnnn2-c2cccnc2)c1	-6.57
CCn1c(SCC(=O)N/N=C/C=C\c2ccco2)nc2ccccc21	-9.42
CC(C)Oc1ccc(NC(N)=O)cc1	1.14
CC1(C)CC(=O)C([N+](=O)[O-])=C(NCCCC(=O)O)C1.O	15
O=C(N/N=C/C=C/c1ccccc1)c1cccc(Br)c1	5.3
COCCCN1C(=O)c2ccc(C(=O)OCC(=O)N(C)c3ccccc3)cc2C1=O	2.63
O=C1C2C3C=CC(C4CC34)C2C(=O)N1c1cccc2ccccc12 (stereo not shown)	-0.113
NC(=O)C1CCN(C(=O)CCSCc2ccc(Cl)c(Cl)c2)CC1	-13.3
COc1ccccc1CNC1CCN(Cc2ccccc2)CC1	-3.89

SMILES	hERG current change (%, negative = inhibition) at 10uM [%]
O=C1/C(=C/N(C(=O)c2ccco2)c2ccc(Br)cc2)Sc2ccccc21	-7.76
CN(C)CCCNc1c2c(nc3ccccc13)CCC2.Cl	-3.18
Cc1nc(N2CCN(C(=O)c3ccco3)CC2)c2c3c(sc2n1)CC(C)CC3 (stereo not shown)	-63.9
Cc1ccccc1C(=O)N1CCC(C(=O)N(C)CC(=O)Nc2cccc(F)c2)CC1	12.4
Cc1nc2ccccc2c2oc(C(=O)N3CCN(C(=O)c4ccco4)CC3)cc12	-46.7
CC1CN(C(=O)CS(=O)(=O)Cc2ccccc2)CC(C)O1 (stereo not shown)	17.1
Cc1ccc(Nc2nc(C(=O)NCc3ccco3)cs2)cc1	-13.5
Br.Cn1c(=N)n(CC(=O)c2ccc(Br)s2)c2ccccc21	-6.86
Cc1cccc(NC(=O)c2sc3ncn(CC(=O)N4CCN(c5ccccn5)CC4)c(=O)c3c2C)c1	-61.4
CNC(=O)COC(=O)c1cccnc1SC	3.53
CN(CC(=O)Nc1ccccc1Sc1ccccc1)Cc1nc2ccccc2c(=O)[nH]1	-37.1
COc1ccc2c(-c3ccccc3)cc(N3CCOCC3)nc2c1.O=C(O)C(=O)O	3.22
C[C@@H]1CC=C[C@H]2[C@H]1C(=O)N(Cc1ccccc1)[C@H]2c1ccoc1	3.54
COc1ccc(/C=N/NC(C)(C)C)c(OC)c1.Cl	12.3
Cc1ccccc1N(CC(=O)NCc1ccco1)C(=O)CNS(=O)(=O)c1ccc(F)cc1	-16
Cc1ccc(CSc2nc3c(c(N(C)C)n2)CCCC3)cc1	-5.63
O=C(CN1CCN(S(=O)(=O)N2CCCCC2)CC1)Nc1ccc(Cl)c(Cl)c1	-28.2
CN1CCN(c2ccc(N)c(N3CCN(C)CC3)c2)CC1	13.4
Cc1cc(NC(=O)c2noc3c2CCc2ccccc2-3)no1	11
O=C(c1cnn2c(C(F)(F)F)cc(-c3cccs3)nc12)N1CCOCC1	-5.7
CCN(CC)CCCN(C(C)=O)c1nc(-c2cc(OC)ccc2OC)cs1.Cl	-65.8

SMILES	hERG current change (%, negative = inhibition) at 10uM [%]
CCCCN(C)C(=S)Nc1ccc(Oc2ccccc2)cc1	-2.38
Cc1csc(C(C)NC(=O)c2ccc(OC3CCN(CCc4ccccc4)CC3)cc2)n1 (stereo not shown)	-66.2
CC1C(=O)N(Cc2ccccc2F)c2ccccc2N1C(=O)c1c(F)cccc1F (stereo not shown)	-6.04
O=C(COc1ccc(Cl)cc1)NCCCNC(=O)c1cnccn1	-10.2
CCCCn1c(=NC(=O)c2ccc3c(c2)OCO3)c(C#N)cc2c(=O)n3cccc(C)c3nc21	-5.68
CN(CCCNC(=O)CCC(=O)N1CCOc2ccc(Cl)cc21)Cc1ccccc1	-64.1
CC(=O)Nc1cccc(-c2nnc(SCC(=O)n3c4c(c5ccccc53)CCCC4)n2C)c1	2.33
CCN1CCN(c2nc3c(C)cccn3c(=O)c2/C=C(\C#N)S(=O)(=O)c2ccc(C)cc2)CC1	-62.9
CN(C)CCCN(Cc1ccccc1)C(=S)Nc1ccc(F)c(Cl)c1	-24.3
O=C(NC1CCCCC1)c1cc2ccccc2cc1O	-12.7
CC[C@]12CCCN3CCc4c(n(c5ccccc45)C(=O)C1)C32 (stereo partly shown)	-65.7
CN1CCCN(c2ccc([N+](=O)[O-])cc2)CC1	-66
Cn1c(SCCCC(=O)c2ccc(F)cc2)nnc1-c1ccncc1	-59.6
CC(=O)c1cccc(NC(=O)CCN2C(=O)C3CC=CCC3C2=O)c1 (stereo not shown)	5.49
O=c1cc(CN2CCN(Cc3ccccc3)CC2)c2cc3c(cc2o1)CCC3	-51
CCN(CC(=O)NCc1ccc(F)cc1)C(=O)/C=C/c1cccs1	-40.9
CCN1CCN(CCOc2cccc(Oc3ccccc3)c2)CC1.O=C(O)C(=O)O	-61.1
Cc1cc(=O)[nH]c2nnc(-c3ccc(Br)cc3)n12	5.99
Cc1nc2ccn(Cc3ccccc3)c(=O)c2cc1C(=O)N1CCN(c2ccc(F)cc2)CC1	-78.5
Fc1cccc2sc(Nc3nnc(-c4ccccc4)o3)nc12	20.5
CC(C)Cc1nnc(NC(=O)CCC(=O)N2CC(C)CC(C)C2)s1 (stereo not shown)	-50.8

SMILES	hERG current change (%, negative = inhibition) at 10uM [%]
Cc1cc(C)c2nc(N(CCCN(C)C)C(=O)c3ccc(S(=O)(=O)N4CC(C)OC(C)C4)cc3)sc2c1.Cl (stereo not shown)	-33.7
COC(=O)c1cc2oc(C)cc2n1CC(=O)N(C)c1ccccc1	5.36
CC1CCCCN1Cc1c(O)ccc2c(=O)c(-c3nc4ccccc4s3)coc12 (stereo not shown)	-48
COc1cc(/C=C(/C(=O)c2cccs2)c2nc3ccccc3[nH]2)ccc1O	-22.2
CCCn1c(-c2ccc[nH]c2=O)nc2ccccc21	15.6
CC(C)(C)OC(=O)NNC(=O)NC12CC3CC(CC(C3)C1)C2	-4.97
CC(C)(C)c1cc(CN2CCCCC2)cc(C(C)(C)C)c1O	-50.7
COc1cccc(C(=O)N(C)CC(=O)Nc2ccc(F)c(F)c2F)c1	11.4
Cc1cc(C)n(-c2nc3ccccc3nc2N2CCN(S(=O)(=O)c3ccc(F)c(C)c3)CC2)n1	9.54
Oc1ccccc1C1=Nc2ncnn2C(c2ccc(F)cc2)C1 (stereo not shown)	-80.8
CCc1nn(CC(=O)NCCCN2CCOCC2)c(=O)c2cc3sccc3n12	16.2
COc1ccccc1C(=O)Nc1ccccc1N1CCN(C(=O)c2ccc(Cl)cc2)CC1	-82.1
CCCOc1ccc(N2C(=O)CC(N(CCc3ccccc3)C(=O)c3ccccc3)C2=O)cc1 (stereo not shown)	10.8
Cc1[nH]nc2c1C1(C(=O)Nc3ccc([N+](=O)[O-])cc31)C(C#N)=C(N)O2 (stereo not shown)	24.9
CN(C)CCCNCC(=O)NN(c1ccccc1)c1ccccc1.O=C(O)C(=O)O	-17.4
COc1ccccc1NC(=O)CN1CCC(n2c(C)nc3cc(F)ccc32)CC1	-72.2
COc1ccc(N2CC(C(=O)Nc3ccccc3C(=O)NC3CC3)CC2=O)cc1 (stereo not shown)	-38.8
NC(=O)CSc1nnc(NC(=O)c2cccc(S(=O)(=O)N3CCCCC3)c2)s1	25.3
COc1ccc(NS(=O)(=O)c2cccc3cccnc23)cc1OC	24.2
